Whole data set: some 110,000 compounds, median “z-score” near -0.1, cut for the highest 2% near 2. The list comes from a sample in which the highest values are over-represented; it also holds similar structures and randomly drawn compounds. Activity calls are given as the source filed them.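 How the source made its calls: active means z-score in the third read window above 3 or below -3; inactive means the rest.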

Chain of Metabotropic glutamate receptor 8 (Rattus norvegicus) (P70579 whole entry, looked up): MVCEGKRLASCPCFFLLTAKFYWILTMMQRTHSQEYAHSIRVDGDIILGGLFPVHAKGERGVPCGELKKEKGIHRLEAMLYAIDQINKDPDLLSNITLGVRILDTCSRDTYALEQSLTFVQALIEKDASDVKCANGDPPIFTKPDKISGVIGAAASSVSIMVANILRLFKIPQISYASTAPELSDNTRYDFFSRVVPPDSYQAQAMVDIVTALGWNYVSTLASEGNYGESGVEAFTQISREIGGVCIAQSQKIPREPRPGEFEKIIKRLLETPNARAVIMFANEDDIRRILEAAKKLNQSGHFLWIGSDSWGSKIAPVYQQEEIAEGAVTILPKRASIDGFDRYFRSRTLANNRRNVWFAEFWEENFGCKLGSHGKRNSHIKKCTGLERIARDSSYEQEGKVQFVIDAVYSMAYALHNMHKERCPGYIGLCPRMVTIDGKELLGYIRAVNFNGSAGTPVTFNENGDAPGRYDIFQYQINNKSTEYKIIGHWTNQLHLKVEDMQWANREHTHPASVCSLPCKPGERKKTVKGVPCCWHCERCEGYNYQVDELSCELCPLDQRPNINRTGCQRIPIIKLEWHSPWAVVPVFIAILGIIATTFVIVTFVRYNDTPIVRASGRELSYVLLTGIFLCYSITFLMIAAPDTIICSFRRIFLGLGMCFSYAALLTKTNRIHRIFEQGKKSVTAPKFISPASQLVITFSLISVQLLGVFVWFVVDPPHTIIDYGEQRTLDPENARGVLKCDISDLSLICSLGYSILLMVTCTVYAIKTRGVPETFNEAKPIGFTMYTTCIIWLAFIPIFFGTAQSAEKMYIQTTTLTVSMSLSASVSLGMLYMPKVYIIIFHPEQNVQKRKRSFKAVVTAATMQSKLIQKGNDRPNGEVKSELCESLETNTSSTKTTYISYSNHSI

This assay has as its target Metabotropic glutamate receptor 8 (Rattus norvegicus) (UniProt P70579). In words: rat mGluR8 modulators via GIRK flux, primary screen, cell-based, thallium flux, HTS (AID 488969). The settings on record: HEK293 rat mGluR8, GIRK (G protein-gated inwardly rectifying potassium channel) thallium flux, FluoZin2; at 10 µM; stronger effect = higher value; submaximal glutamate (EC20) added with thallium.
`O=C(NCCC1=CCCCC1)C1CCCN(S(=O)(=O)c2cccnc2)C1` (stereo unspecified) gave a z-score of 0.742.
`CCOC(=O)/C(C#N)=C/NC(=O)NC(C)(C)C`: the z-score was 0.141.
The figure for `COc1ccccc1-n1c(SCC(=O)N2CCc3ccccc32)nc2c(c1=O)SCC2` is -0.558; for `COc1cc(CNc2ccccc2SC)ccc1O` it is 1.58; for `CC/C(=N\NC(=O)c1csc(C)c1C)c1cccs1` it is 1.32.
Under `O=C(c1ccccc1)n1nc(-c2ccccc2)nc1NCc1ccco1` stands 0.149; under `O=C(NC1CC1)c1ccc(CSCc2cccc(F)c2)o1`, 4.11 (active); under `O=C1Nc2ccccc2C12OCCO2`, -0.0845.
Under `COc1ccc(/C=C/C(=O)NC(=S)NNC(=O)c2ccco2)cc1` stands 0.921; under `Cc1[nH]n(-c2ccccc2)c(=O)c1-c1cccc(Cl)c1`, 0.257; under `COc1ccc(C(=O)NC(=S)N(Cc2ccccc2)Cc2ccccc2)cc1`, 16.8 (active).
`CCn1c(NC(=O)Nc2cccc(C)c2C)cc2sccc21`: the z-score is 3.12 (active).
The figure for `O=C(/C=C/N1CCOCC1)c1ccc(-c2ccccc2)cc1` is -0.364.
`Cc1ccc(S(=O)(=O)N2CCC(C(=O)N3CCC[C@H]3C(=O)NCc3ccccc3)CC2)cc1` yielded a z-score of -0.265.
For `COc1ccc(/C(C)=N/NC(=O)c2ccc(CSc3cccc4cccnc34)cc2)cc1OC`, the z-score was determined as -0.51.
Under `COC(=O)c1ccc(NC(=S)NC(=O)c2c(Cl)cnn2C)cc1` stands 10.1 (active).
Under `CCOc1ccccc1C(=O)N[C@H](C(=O)Nc1nc2c(s1)CCCC2)C(C)C` stands 0.39.
`CCOc1cc(N2CCOCC2)c(OCC)cc1NC(=O)Cc1cccc2ccccc12` showed a z-score of -0.178.
Regarding `Cc1cc2[nH]c(=O)c3ccccc3n2n1`, the z-score was 4.8 (active).
The figure for `CSc1nnc(Nc2ccccc2C)s1` is -0.0316.
Under `O=C(N/N=C/C=C/c1ccccc1)c1ccccc1Br` stands -0.846; under `COc1cc(NS(=O)(=O)c2ccc(Br)s2)cc(OC)c1`, 0.398; under `COC(=O)Nc1snnc1C`, -0.189.
In turn, `Cc1cccc(SCc2noc(C(=O)NC(C)C)c2C(=O)O)c1` came in with a z-score of -0.0231.
The figure for `Cc1cc(C)c(CSc2ncc(-c3ccc([N+](=O)[O-])cc3)[nH]2)c(C)c1` is -0.26; for `CCC1=NC(c2ccc(OC)cc2OC)N(O)C1(C)C` (stereo unspecified) it is -0.547; for `C=CCNc1nc(-c2ccccc2)c(C(=O)OCC)cc1C#N` it is -0.303.
Consider `Cc1cccc(N(CC(=O)Nc2ccc(F)cc2)S(C)(=O)=O)c1`, for which the z-score was 0.171.
Take `Cc1ccc(/C=C/C2=NN(Cc3ccc(Cl)c(Cl)c3)C(=O)CC2)cc1`: the z-score is -0.176.
As to `NCCCCCc1nnc(SCc2ccc(Cl)c(Cl)c2)o1`, the z-score is 0.93.
As to `O=C(Nc1cccc(O)c1)c1cc(-c2ccco2)on1`, the z-score stood at -0.103.
Under `CCOC(=O)c1c(NC(=O)C2CCCO2)sc(C(N)=O)c1C` (stereo unspecified) stands -0.0328; under `C=CCNC(=O)NC(=S)c1ccccc1`, 3.72 (active).
Compound `OCCN(Cc1ccccc1)Cc1ccccc1Cl` showed a z-score of 0.0815.
On to `Nc1nnc(C(=O)c2ccccc2N)s1`, for which the z-score is 4.29 (active).
Consider `CC1CC(C)CN(CCCNC(=O)Cn2ncc3c(=O)oc4ccccc4c32)C1` (stereo unspecified), for which the z-score was -0.462.
Under `Cc1ccc(NC(=O)C2CC(=O)OC23CCOC(C)(C)C3)cc1` (stereo unspecified) stands -0.427; under `O=C(NCc1ccc(-c2nc3ccccc3s2)cc1)c1ccc(Br)o1`, -0.21.
Under `CCCCC1(O)CC(C(F)(F)F)=NN1C(=O)COc1ccccc1` (stereo unspecified) stands 0.45.
On to `CCOc1ccccc1N1CCN(C(=S)NC(=O)C23CC4CC(CC(C4)C2)C3)CC1`, for which the z-score is 4.1 (active).
Compound `O=C(O)c1ccc(NS(=O)(=O)c2cc(Cl)ccc2Cl)cc1` came in with a z-score of -0.151.
For `COc1ccc(NC(=O)CCCn2c(=S)[nH]c3ccccc3c2=O)cc1`, the z-score is -0.514.
The figure for `CCOC(=O)c1[nH]c(C)c(/C(O)=C2\C(=O)C(=O)N(CCN(C)C)C2c2ccc(C)o2)c1C` (stereo unspecified) is -0.288; for `O=[N+]([O-])c1cccc(/C=C/c2nc(C=Nc3ccc4ccccc4c3)c(O)o2)c1` it is -0.0456.
Consider `O=C(Nc1ccccc1)c1cccc(C(F)(F)F)c1`, for which the z-score is -0.053.
The figure for `CCC(NC(=O)Cn1cnc2c(=O)n(C)c(=O)n(C)c21)c1ccccc1` (stereo unspecified) is 0.0869; for `CNS(=O)(=O)c1ccc(NC(=O)c2nc3nc(C)cc(C(F)F)n3n2)cc1` it is -0.548; for `Cc1ccc(C(C(=O)NCC2CCCO2)N(Cc2ccccc2F)C(=O)Cn2nnc(-c3cccs3)n2)cc1` (stereo unspecified) it is -0.157.
In the case of `CC(C)C(c1nnnn1C1CCCC1)N(C)C1CCCCC1` (stereo unspecified), the z-score is -0.559.
As for `COc1cnc(-c2ccccn2)nc1Sc1ccc(Cl)cc1`, the z-score is -0.328.
Regarding `CCN(CC)C(=O)/C(=C\c1cccc([N+](=O)[O-])c1)NC(=O)c1ccco1`, the z-score is -0.281.
In turn, `Cn1nnnc1SCC(=O)Nc1ccccc1C(=O)NCc1ccccc1` showed a z-score of 0.00964.
In turn, `Cc1ccc(C(=O)c2oc3ccccc3c2NC(=O)c2cc(-c3ccccc3O)n[nH]2)cc1` yielded a z-score of 0.291.
The figure for `O=c1c2c(nc3c(-c4ccccc4)c[nH]n13)CCCC2` is 3.66 (active); for `O=S(=O)(NCc1ccccc1)c1ccc(Cl)cc1` it is 2.77; for `C=CCOc1cccc(C2/C(=C(/O)c3ccc(C)cc3)C(=O)C(=O)N2CCN2CCOCC2)c1` (stereo unspecified) it is 3.31 (active).
`Cc1ccc(-c2ccc(/C=N/NC(=S)Nc3ccccc3)o2)cc1[N+](=O)[O-]` displayed a z-score of 0.442.
Under `O=C(NCCO)c1scc2c1OCCO2` stands 0.107.
The figure for `CCC(=O)N/C(=N/c1nc(C)cc(C)n1)Nc1cccc(OC)c1` is 0.0375.
The figure for `CCOC(=O)C1=C(C)NC2=C(C(=O)CC(c3ccc(OC)c(OC)c3)C2)C1c1ccc(C)o1` (stereo unspecified) is 4.89 (active).
On to `CCn1c(NC(=O)c2ccc(F)cc2)c2ccccc2nc1=O`, for which the z-score is 0.0383.
The figure for `CCC1(C)Cc2nc3[nH]c(=S)n(-c4ccccc4)c(=O)c3cc2CO1` (stereo unspecified) is -0.0711; for `COc1ccc(OC)c(NS(=O)(=O)c2cc(OC)ccc2OC)c1` it is -0.0402.
Under `CCCCCn1c(CN(C)Cc2ccccc2)nc2c1c(=O)n(C)c(=O)n2C` stands 0.218; under `CCOC(=O)CSC1=C(C#N)C(=O)NC(c2ccc(OC)cc2)S1` (stereo unspecified), 0.083.
The figure for `O=C(COc1ccccc1)N1CCc2ccccc21` is -0.0743.
